Data taken from the supplement of paper PMC13380429.

Tested on: Vero E6 infected with SARS-CoV-2
Assay: inhibition of SARS-CoV-2 cytopathic effect; higher = more antiviral protection, active = above 15
Details: 48 h

Measured: inhibition of SARS-CoV-2 cytopathic effect

Oc1cccc(Nc2ncc(F)c(Nc3cccc(O)c3)n2)c1
inactive: 1 nM 2.79% | 8.33 nM 0.2% | 100 nM 0.24% | 833.33 nM -2.05% | 10000 nM -5.48%

CCn1ccnc1CC1COc2ccccc2O1 (stereo not given) [imiloxan]
inactive: 1 nM 2% | 8.33 nM -0.87% | 100 nM -0.32% | 833.33 nM 4.69% | 10000 nM -0.13%

CC(=O)N(O)[C@@H]1c2cc(C#N)ccc2OC(C)(C)[C@H]1O
inactive: 1 nM -2.54% | 8.33 nM 0.31% | 100 nM 1.05% | 833.33 nM 0.36% | 10000 nM 3.02%

COc1ccc(C(=O)Nc2c(Cl)cncc2Cl)cc1OC1CCCC1 [piclamilast]
inactive: 1 nM -1.88% | 8.33 nM -0.22% | 100 nM 0.16% | 833.33 nM -2.24% | 10000 nM -0.91%

COc1nccnc1NS(=O)(=O)c1ccc(N)cc1 [sulfametopyrazine]
inactive: 1 nM -1.43% | 8.33 nM 0.06% | 100 nM -1.36% | 833.33 nM -2.74% | 10000 nM -0.68%

CCn1nc(C(=O)O)c(=O)c2cc3c(cc21)OCO3 [cinoxacin]
inactive: 1 nM 0.52% | 8.33 nM -0.24% | 100 nM 0.19% | 833.33 nM 0.12% | 10000 nM -1.09%

OCCN1CCN(CCCN2c3ccccc3C=Cc3ccccc32)CC1 [opipramol]
inactive: 1 nM 2.92% | 8.33 nM 1.37% | 100 nM 1.62% | 833.33 nM -1.41% | 10000 nM -3.08%

CCN(CC)C(=O)[C@@]1(c2ccccc2)C[C@H]1CN [milnacipran]
inactive: 1 nM -4.3% | 8.33 nM -3.38% | 100 nM -4.94% | 833.33 nM -0.26% | 10000 nM 1.05%

Fc1ccc([C@@H]2CCNC[C@H]2COc2ccc3c(c2)OCO3)cc1 [paroxetine]
inactive: 1 nM -4.2% | 8.33 nM -2.01% | 100 nM -2.05% | 833.33 nM -1.89% | 10000 nM -13.1%

CCCn1c(=O)c2[nH]c(-c3cnn(Cc4cccc(C(F)(F)F)c4)c3)nc2n(CC)c1=O
inactive: 1 nM 1.43% | 8.33 nM 1.19% | 100 nM 2.16% | 833.33 nM -0.96% | 10000 nM 0.11%

COc1cc2c(cc1OC)CN(C(=O)[C@@H](NCc1ccncc1)C(C)(C)C)CC2
inactive: 1 nM 2.06% | 8.33 nM 3.28% | 100 nM 2.93% | 833.33 nM 1.04% | 10000 nM 1.19%

O=C(O)C1=CCNCC1 [isoguvacine]
inactive: 1 nM 0.65% | 8.33 nM 0.98% | 100 nM 0.98% | 833.33 nM 3.23% | 10000 nM 2.12%

Cn1c(NCCN(CCO)CCCc2ccc([N+](=O)[O-])cc2)cc(=O)n(C)c1=O [nifekalant]
inactive: 1 nM -1.86% | 8.33 nM 0% | 100 nM -1.76% | 833.33 nM -0.02% | 10000 nM -1.25%

Cn1cnc2c(F)c(Nc3ccc(Br)cc3F)c(C(=O)NOCCO)cc21 [binimetinib]
inactive: 1 nM 3.85% | 8.33 nM -3.38% | 100 nM -9.91% | 833.33 nM -10.1% | 10000 nM -12%

O=C(O)CCc1ccc(NCc2cccc3c2CCCN3CCOc2ccccc2)cc1F
inactive: 1 nM 2.94% | 8.33 nM 4.34% | 100 nM -0.81% | 833.33 nM 1.53% | 10000 nM 0.9%

O=C1c2ccc(Nc3ccc(F)cc3F)cc2CCc2ccc(OC[C@H](O)CO)cc21 [skepinone-L]
inactive: 1 nM -0.76% | 8.33 nM -3.41% | 100 nM -5.13% | 833.33 nM -8.06% | 10000 nM -9.5%

CC(=O)N(CC(O)CN(C(C)=O)c1c(I)c(C(=O)NCC(O)CO)c(I)c(C(=O)NCC(O)CO)c1I)c1c(I)c(C(=O)NCC(O)CO)c(I)c(C(=O)NCC(O)CO)c1I (stereo not given) [iodixanol]
inactive: 1 nM -1.14% | 8.33 nM 3.23% | 100 nM 2.34% | 833.33 nM -0.66% | 10000 nM -1.88%

OC(CCN1CCCCC1)(c1ccccc1)C1CCCCC1 (stereo not given) [trihexyphenidyl]
inactive: 1 nM -14.3% | 8.33 nM -7.63% | 100 nM -2.35% | 833.33 nM -9.38% | 10000 nM -10.1%

CCOC(=O)N1CSC[C@H]1C(=O)O [telmesteine]
inactive: 1 nM 1.96% | 8.33 nM 2.23% | 100 nM 2.74% | 833.33 nM 4.95% | 10000 nM -0.12%
